KDM5B inhibitor: inhibitors of human KDM5B histone demethylase; Potency, µM (doses to about 57.7 µM), hits mostly inhibitors; KDM5B demethylase, FDH-coupled NADH fluorescence (FDH is formaldehyde dehydrogenase); hit rate 2.6% among 220,000; Q9UGL1; further: nearly all actives have a fitted effect of over 70% in size
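Here, H3K4me3 peptide (12.5 µM in substrate mix) is demethylated by KDM5BΔAP, 200 nM final, after 10 min compound exposure. Formaldehyde product is coupled through FDH (0.25 U/mL in mix) to NADH fluorescence; 30-min ΔRFU feeds dose-response curves.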
SNCA expr inh: reduces expression of the alpha-synuclein gene | Potency, µM (top dose mostly 57.2 µM), most hits filed as inhibitors | AID 1671194 | HEK-293 SNCA-luciferase knock-in, luminescence, 24 h | hit rate 0.17% among 140,000; further: nearly all actives have a fitted effect of over 45% in size
IP6K1 inhibitor: IP6K1 kinase inhibition. Q92551. IP6K1 kinase, ADP-Glo luminescence, 2 h; hits give low values. activity change, % (series mostly up to about 58 µM). hit rate 0.81% among 140,000; in the data active means activity change below about -25%
Target sequence (Q92551 whole entry, looked up): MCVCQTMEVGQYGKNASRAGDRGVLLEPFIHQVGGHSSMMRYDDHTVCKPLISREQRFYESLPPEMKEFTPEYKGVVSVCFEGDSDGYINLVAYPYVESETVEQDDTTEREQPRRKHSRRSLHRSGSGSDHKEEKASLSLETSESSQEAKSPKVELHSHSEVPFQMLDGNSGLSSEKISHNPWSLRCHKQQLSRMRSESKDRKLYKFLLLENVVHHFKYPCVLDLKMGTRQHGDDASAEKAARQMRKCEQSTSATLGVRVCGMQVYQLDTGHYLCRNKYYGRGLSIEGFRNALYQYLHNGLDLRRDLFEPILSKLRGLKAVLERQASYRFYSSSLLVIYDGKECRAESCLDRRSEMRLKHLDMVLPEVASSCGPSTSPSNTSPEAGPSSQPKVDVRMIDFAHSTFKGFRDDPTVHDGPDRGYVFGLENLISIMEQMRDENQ
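ADP-Glo luminescence measures ADP made by human IP6K1 during a 2 h RT reaction with ATP/IP6 (mix at 1.3 mM/130 uM); top library doses 57.5 and 19.1 uM final.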
HEK293 viab: reduces viability of HEK-293 SNCA reporter cells | HEK-293-SNCA-luc viability, GF-AFC fluorescence, 24 h | Potency, µM (doses to about 57.1 µM), actives largely listed as cytotoxic | hit rate 0.12% among 150,000; further: nearly all actives have a fitted effect of over 30% in size
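Cytotoxicity counterscreen: after 24 h compound treatment of genome-edited SNCA-luciferase HEK-293 cells, live-cell protease substrate GF-AFC read by fluorescence after 30 min; activity scaled between DMSO (0%) and medium-only (-100%), curves Hill-fitted.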
Of the large screens only hits and unclear results are named; the others gave an inactive call. In the library only some 2.9% were active in any assay of this set; here they are far more common. Unless noted, the call rests on the fitted dose curve; in most records, active means well fitted curve in the direction sought with a large enough effect; inconclusive means small, poorly fitted or top-dose-only effect, or another doubt; inactive means no such curve, though single readings can be large; an effect the other way counts as inactive or inconclusive.

O=C(NCCN1CCOCC1)C1Cn2cccc2C(=O)N1Cc1ccccc1 (stereo not drawn)	none
CC(C)NC(=O)N[C@H]1CCN2C(=O)c3cc(/C=C/c4ccccc4)ccc3NC(=O)[C@H]12	KDM5B inhibitor 35µM
Cc1ccc2c(C(=O)Nc3ccc(Cl)nc3)cnn2c1	KDM5B inhibitor 40µM
COc1ccccc1NC(=O)c1cc(S(=O)(=O)N2CCN(c3ccccc3Cl)CC2)ccc1F	none
CCN(Cc1ccncc1)C(=O)CCC[C@@H]1[C@H]2CCCN3CCC[C@@H](CN1C(C)=O)[C@@H]23	KDM5B inhibitor inconclusive
CN1CC(=O)N(C2CCCNCC2)Cc2c(NCC3CCCCC3)ncnc21 (stereo not drawn)	KDM5B inhibitor inconclusive
COCCN1CC(CO)C2(CCN(C(=O)CCn3cc(C)cn3)CC2)C1 (stereo not drawn)	KDM5B inhibitor inconclusive
Cn1ncc2c(-c3ccc([S+](C)(=O)[O-])cc3)cc(C(=O)NCc3ccc(F)cc3)nc21	KDM5B inhibitor 79µM, SNCA expr inh inconclusive
COc1cc(CNC(=O)[C@@H]2COCC(=O)N2Cc2ccc(C)cc2)cc(OC)c1	none (no result: KDM5B inhibitor)
CN(C(=O)c1ccnc(-c2nnc3ccc(N4CCOCC4)nn23)c1)c1ccccc1	KDM5B inhibitor inconclusive
CCCNC(=O)C(C)NC(=O)c1cc(C)nc2ccccc12 (stereo not drawn)	none (no result: SNCA expr inh, IP6K1 inhibitor, HEK293 viab)
O=C(c1cc(Br)cn2ccnc12)N1CCCC1	KDM5B inhibitor 35.5µM
COc1ccc(C2(C(=O)N3CCN(c4ccccn4)CC3)CCOCC2)cc1	KDM5B inhibitor 79µM
CNC(=O)c1cc(-c2ccc(F)cc2OC)cc2c1OCCN2Cc1cccnc1	KDM5B inhibitor 40µM
Cc1cn2nc(C(=O)NCc3ccc(Br)cc3)cc2c(N2CCCC2)n1	KDM5B inhibitor 28µM
O=C(O)Cn1ccc2cc(OCc3cccc(-c4cccc(C(F)(F)F)c4)c3)cnc21	KDM5B inhibitor inconclusive
Cc1ccc(C(=O)N2CCC3(CC2)N=C(c2cccc(Br)c2)NO3)cc1	KDM5B inhibitor 32µM
Cc1cn2nc(C(=O)NC(C)CCc3ccccc3)cc2c(N2CCCC2)n1 (stereo not drawn)	none
Cc1cn2nc(C(=O)NC3CCC(C)CC3)cc2c(N2CCCC2)n1 (stereo not drawn)	KDM5B inhibitor 28µM
CCN(CC)S(=O)(=O)c1cccc(NC(=O)COC(=O)c2nn(C)c(=O)c3ccccc23)c1	none (no result: SNCA expr inh, IP6K1 inhibitor, HEK293 viab)
COc1ccc(C2C(=O)N(C3CCCCC3)CC(=O)N2CCC2=CCCCC2)cc1 (stereo not drawn)	KDM5B inhibitor inconclusive, SNCA expr inh 22µM, HEK293 viab inconclusive
Nc1ncnc(Nc2ccc(F)c(Cl)c2)c1[N+](=O)[O-]	none (no result: SNCA expr inh, IP6K1 inhibitor, HEK293 viab)
CC(=O)Nc1ccc(C(=O)OCC(=O)N2CCOCC2)cc1	none (no result: SNCA expr inh, IP6K1 inhibitor, HEK293 viab)
CCCc1noc(-c2ccn3c(CNC(=O)c4cccc(N(C)C)c4)nnc3c2)n1	KDM5B inhibitor inconclusive
COCC1CCN(c2ccc(-c3nc(-c4ccccc4C)no3)cn2)C1 (stereo not drawn)	KDM5B inhibitor 32µM
C#CCNC(=O)c1nn(C)c2nc(-c3ccccc3OC)ccc12	none (no result: KDM5B inhibitor)
C=CCN(C)C(=O)[C@@H](C)C1CC[C@@]2(C)Cc3sc(NCCCC)nc3[C@@H](C)[C@@H]2[C@H]1O (stereo partly drawn)	KDM5B inhibitor 35µM
Cn1ncc2c(C(=O)NCc3ccncc3)cc(-c3ccc(F)cc3)nc21	KDM5B inhibitor 79µM
O=C(CCCc1ccccc1)NCC(=O)N1CCN(c2ccccn2)CC1	KDM5B inhibitor 28µM
O=C(NCc1ccc(F)c(F)c1)c1cn2cc(-c3ccccc3)sc2n1	none (no result: KDM5B inhibitor)
CC(C)(CC(=O)O)CC(=O)N[C@H]1C[C@H]2C(=O)Nc3ccc(-c4cccs4)cc3C(=O)N2C1	KDM5B inhibitor inconclusive
O=C(Nc1cccn2nc(C3CCC3)nc12)c1ccc(F)cc1F	KDM5B inhibitor 32µM
COCCNC(=O)c1nc(-c2cccc(C(F)(F)F)c2)c2ccccn12	KDM5B inhibitor 16µM
Cc1cccc(NC(=O)c2nc(S(C)(=O)=O)ncc2Cl)c1	KDM5B inhibitor inconclusive, SNCA expr inh inconclusive, HEK293 viab 20µM
C#CCNC(=O)c1cc(-c2ccccc2)nc2c1cnn2C	none (no result: KDM5B inhibitor)
c1ccc(Cc2noc(-c3nc(-c4ccc5c(c4)OCO5)no3)n2)cc1	KDM5B inhibitor 35µM

Compound activity from PubChem.
